“And” between values parts separate entries of the source, which are not always exact repeats. Equal values may be shown once. The source made the active and inactive calls.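 The calls were made as follows: active = inhibition reaching about 16% in any single replicate (limit read from the data); inactive = the rest.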
Target: Hexokinase HKDC1 (Homo sapiens) (UniProt Q2TB90)
Assay: HKDC1 hexokinase inhibitors, confirmation, biochemical, single concentration (AID 504710)
Details: recombinant HKDC1, G6PDH/diaphorase/resazurin fluorescence; at 20 µM; hits give high values

Sequence of Hexokinase HKDC1 (Homo sapiens) (Q2TB90 whole entry, looked up): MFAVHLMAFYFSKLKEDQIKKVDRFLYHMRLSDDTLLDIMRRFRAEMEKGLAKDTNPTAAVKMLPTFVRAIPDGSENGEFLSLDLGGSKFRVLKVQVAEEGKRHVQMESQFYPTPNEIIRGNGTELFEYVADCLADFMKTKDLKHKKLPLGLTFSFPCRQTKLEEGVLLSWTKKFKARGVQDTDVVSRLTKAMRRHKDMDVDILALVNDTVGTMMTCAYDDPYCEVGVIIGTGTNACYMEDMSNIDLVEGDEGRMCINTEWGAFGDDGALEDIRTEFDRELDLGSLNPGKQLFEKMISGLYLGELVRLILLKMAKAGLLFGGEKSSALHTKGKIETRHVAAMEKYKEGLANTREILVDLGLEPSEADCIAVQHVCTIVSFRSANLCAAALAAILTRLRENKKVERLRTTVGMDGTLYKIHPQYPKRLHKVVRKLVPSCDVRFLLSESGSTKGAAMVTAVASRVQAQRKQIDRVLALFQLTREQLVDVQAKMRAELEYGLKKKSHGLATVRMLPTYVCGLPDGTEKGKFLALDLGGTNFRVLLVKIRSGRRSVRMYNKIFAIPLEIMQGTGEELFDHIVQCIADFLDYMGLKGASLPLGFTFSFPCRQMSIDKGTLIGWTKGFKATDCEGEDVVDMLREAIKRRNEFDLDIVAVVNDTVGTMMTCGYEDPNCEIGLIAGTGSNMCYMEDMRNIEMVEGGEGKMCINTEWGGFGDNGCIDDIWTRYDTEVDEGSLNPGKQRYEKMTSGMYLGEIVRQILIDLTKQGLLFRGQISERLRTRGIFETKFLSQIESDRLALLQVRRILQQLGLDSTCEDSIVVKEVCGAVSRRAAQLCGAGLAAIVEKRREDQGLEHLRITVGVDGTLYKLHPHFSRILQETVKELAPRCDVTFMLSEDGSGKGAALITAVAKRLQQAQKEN

Q: For `COc1cc(/C=C2/C(=O)NN(c3ccc(Cl)c(Cl)c3)C2=O)cc([N+](=O)[O-])c1O`, which inhibition is on record?
A: Its inhibition is 33.1% (active).

Q: `CCC(c1ccccc1)C(CC)c1cc(O)c(O)c(O)c1` (configuration not stated) was tested. Which inhibition did it give?
A: The inhibition was 35.8% (active).

Q: For `Cc1onc(-c2ccccc2)c1C(=O)NNC(=S)NC(=O)c1ccc(Br)cc1`, which inhibition is on record?
A: The inhibition was -56.7% (inactive).

Q: Which inhibition does the source give for `COc1cc2c(cc1OC)-c1cc(NCc3ccccn3)nc(=O)n1CC2` here?
A: Its inhibition is 54% (active).

Q: With `CC(=NNC(=S)N1CC2CCC(CC2)C1)c1ccncn1` as the compound, how does the inhibition read?
A: The inhibition was -61.4% (inactive).

Q: `CCCOc1ccc(/C=N/NC(=S)Nc2ccccc2[N+](=O)[O-])c(O)c1` was tested. Which inhibition did it give?
A: The inhibition was -47.6% (inactive).

Q: For `CCN(CC)C(=O)c1ccc(C(=O)c2c(C)cc(C)cc2C)cc1`, which inhibition is on record?
A: Its inhibition is -40.1% (inactive).

Q: For `Cc1ccc(S(=O)(=O)Nc2c(O)ccc3ccccc23)cc1`, which inhibition is on record?
A: Its inhibition is 35.5% (active).

Q: How did the inhibition turn out when `C[N+](C)(CCCCCC[N+](C)(C)CCCN1C(=O)c2cccc3cccc(c23)C1=O)CCCN1C(=O)c2cccc3cccc(c23)C1=O` was run?
A: The inhibition was -82% (inactive).

Q: For `COc1ccc(OC)c2[nH]c(=O)c(CCNC(=O)c3cc4ccccc4o3)cc12`, which inhibition is on record?
A: Its inhibition is 59.6% (active).

Q: For `O=C1C(=O)c2c(C(=O)c3ccccc3)coc2-c2ccccc21`, which inhibition is on record?
A: The inhibition was 53.2% (active).

Q: `O=C1NC(=S)N/C1=C/c1cc2c(cc1[N+](=O)[O-])OCO2` was tested. Which inhibition did it give?
A: The inhibition was -36.6% (inactive).

Q: How did the inhibition turn out when `NC(=NCCCCCCN=C(N)/N=C(\N)Nc1ccc(Cl)cc1)/N=C(\N)Nc1ccc(Cl)cc1` was run?
A: Its inhibition is 49.3% (active) and 46.4% (active).

Q: Which inhibition does the source give for `O=C(O)c1ccccc1-c1c2cc(I)c(=O)c(I)c-2oc2c(I)c(O)c(I)cc12` here?
A: Its inhibition is 43.5% (active).

Q: How did the inhibition turn out when `COc1ccc(S(=O)(=O)Nc2ccc(O)c3ccccc23)cc1` was run?
A: Its inhibition is 51.2% (active).

Q: How did the inhibition turn out when `CC(=O)C1=C(c2ccccc2)N(C(C)=O)n2c(C)nnc2S1` was run?
A: Its inhibition is -125% (inactive).

Q: With `O=C(COC(=O)c1n[nH]c2ccccc12)c1cccc(Br)c1` as the compound, how does the inhibition read?
A: The inhibition was -30.5% (inactive).

Q: Which inhibition does the source give for `COc1ccccc1NC(=S)NN=C(C)c1ccccn1` here?
A: Its inhibition is -61% (inactive).

Q: How did the inhibition turn out when `Cc1nc2c(O)c3c(c(O)c2nc1C)C1C=CC3CC1` was run?
A: The inhibition was 89.5% (active).

Q: `Cc1[nH]c2ccccc2c1C1=CC(=O)C=CC1=O` was tested. Which inhibition did it give?
A: Its inhibition is 52.9% (active).

Q: How did the inhibition turn out when `CCOc1ccc(/C=C2/SC(=S)N(CCC(=O)Nc3ccc(C(=O)O)cc3)C2=O)cc1` was run?
A: Its inhibition is -41.5% (inactive).

Q: For `O=S(=O)(c1ccc(NC(=S)NN=C(Cc2ccccc2)Cc2ccccc2)cc1)N1CCOCC1`, which inhibition is on record?
A: The inhibition was -43.9% (inactive).

Q: With `CCn1cc(C(=O)NCc2ccc3c(c2)OCO3)c2cc(OC)c(OC)cc2c1=O` as the compound, how does the inhibition read?
A: The inhibition was 45.9% (active).

Q: How did the inhibition turn out when `COC(=O)c1ccccc1NC1=C/C(=N\S(=O)(=O)c2cccs2)c2ccccc2C1=O` was run?
A: Its inhibition is 62.6% (active).

Q: For `CC12CCC(C(=O)N/N=C/c3ccc(O)cc3O)(OC1=O)C2(C)C` (configuration not stated), which inhibition is on record?
A: The inhibition was -34.9% (inactive).

Q: With `Cc1ccc(C(=O)c2c(C)oc3c2C(=O)C(=O)c2ccccc2-3)cc1` as the compound, how does the inhibition read?
A: Its inhibition is 46.2% (active).

Q: With `O=C1c2ccccc2-c2onc3ccc(Oc4ccccc4)c1c23` as the compound, how does the inhibition read?
A: Its inhibition is 28.2% (active).

Q: For `O=NNc1nc2ccccc2n1Cc1ccccc1`, which inhibition is on record?
A: The inhibition was -44.2% (inactive).

Q: Which inhibition does the source give for `CC(=O)NC1C(=O)N(CCN2CCOCC2)c2ccc(F)cc21` (configuration not stated) here?
A: Its inhibition is 61.1% (active).

Q: `Clc1cccc(N=C2NN=C(c3ccc4c(c3)OCCO4)CS2)c1` was tested. Which inhibition did it give?
A: The inhibition was -99.6% (inactive).

Q: With `COCC(=O)OC1CCn2c1nc1c2C(=O)C(C)=C(NC(C)=O)C1=O` (configuration not stated) as the compound, how does the inhibition read?
A: The inhibition was 79.4% (active).

Q: With `O=C1C(Cl)=C(N2CCC(C(=O)O)CC2)C(=O)c2ccccc21` as the compound, how does the inhibition read?
A: The inhibition was 57.2% (active).

Q: Which inhibition does the source give for `CN(C)Cc1cc(O)c(CN(C)C)cc1O` here?
A: Its inhibition is 70.3% (active).

Q: How did the inhibition turn out when `COC1(NS(=O)(=O)c2ccc(Br)cc2)C(C)=CC(=O)C=C1C` was run?
A: Its inhibition is 26.3% (active).

Q: For `NC(=NCc1ccc2c(c1)OCO2)NC(=O)c1ccccc1`, which inhibition is on record?
A: Its inhibition is 16.7% (active).

Q: `CCc1ccc(S(=O)(=O)/N=C2/C=C(Sc3ncn[nH]3)C(=O)c3ccccc32)cc1` was tested. Which inhibition did it give?
A: Its inhibition is 73% (active).

Q: For `CCOC(=O)c1c(C)[nH]c(C2=NNC(=Nc3ccccc3OC)SC2)c1C`, which inhibition is on record?
A: The inhibition was -86.4% (inactive).

— PubChem BioAssay AID504710 (Sanford-Burnham Center for Chemical Genomics, 2011)
